Test results: US20200071711, “MODULAR CONSTRUCTION OF SYNTHETIC GENE CIRCUITS IN MAMMALIAN CELLS USING MATHEMATICAL MODELING OF CLOSED LOOP TRANSCRIPTIONAL REPRESSORS” (Tsinghua University, published 2020)

Experiments:
TALER22 = target: T1, TALER22 (synthetic, UniProt P14727 SEQ:1-806); assay: cell_activity; HEK293, two sites flanking CMVmini; conditions: tags: EYFP-2A upstream, SV40 NLS; dsDNA, one strand shown
T1 chain: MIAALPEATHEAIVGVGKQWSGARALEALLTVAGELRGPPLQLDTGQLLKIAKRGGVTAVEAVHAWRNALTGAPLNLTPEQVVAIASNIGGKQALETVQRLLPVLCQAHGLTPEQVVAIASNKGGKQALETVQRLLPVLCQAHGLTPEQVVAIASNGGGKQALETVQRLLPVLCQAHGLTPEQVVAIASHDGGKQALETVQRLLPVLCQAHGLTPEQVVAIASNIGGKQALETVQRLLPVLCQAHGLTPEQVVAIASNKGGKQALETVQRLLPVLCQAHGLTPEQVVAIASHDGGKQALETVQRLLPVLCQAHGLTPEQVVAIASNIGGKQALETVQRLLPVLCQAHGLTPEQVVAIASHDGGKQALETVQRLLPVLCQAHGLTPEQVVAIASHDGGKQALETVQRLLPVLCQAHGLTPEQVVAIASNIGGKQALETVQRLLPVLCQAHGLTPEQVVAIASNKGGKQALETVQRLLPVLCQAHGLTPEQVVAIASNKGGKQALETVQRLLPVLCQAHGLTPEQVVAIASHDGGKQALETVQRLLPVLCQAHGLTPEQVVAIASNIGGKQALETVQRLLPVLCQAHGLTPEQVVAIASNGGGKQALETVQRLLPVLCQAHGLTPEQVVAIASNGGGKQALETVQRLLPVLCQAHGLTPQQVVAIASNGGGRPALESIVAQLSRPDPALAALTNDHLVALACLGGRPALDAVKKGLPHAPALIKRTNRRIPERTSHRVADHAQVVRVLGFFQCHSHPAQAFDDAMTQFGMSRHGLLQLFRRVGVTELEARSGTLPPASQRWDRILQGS

TALER23 = target: T2, TALER23 (synthetic, UniProt P14727 SEQ:1-806); assay: cell_activity; HEK293, two sites flanking CMVmini; conditions: tags: EYFP-2A upstream, SV40 NLS; dsDNA, one strand shown
T2 chain: T1 chain

Sequence | binding signal (TALER22) [fold repression] | binding signal (TALER23) [fold repression]
TAGTCAGCACCAGGCATTT | 4.66 | 
TCCGGATGCTCCTCTTAAT |  | 2.2
